Measurements reported in PubChem BioAssay AID763 (NMMLSC, 2007).
The source made the active and inactive calls. The rule behind the calls is not given here.

biological target: fMet-Leu-Phe receptor (Homo sapiens) (UniProt P21462); assay: human FPR1 ligand displacement single-point test – cell-based, single concentration, selectivity assay for FPRL1 ligand SAR project, SAR follow-up (AID 763); details: FPR1-expressing cells, fluorescent ligand binding inhibition, hits give high values; at 5.4 µM unless noted
Sequence (P21462 whole entry, looked up): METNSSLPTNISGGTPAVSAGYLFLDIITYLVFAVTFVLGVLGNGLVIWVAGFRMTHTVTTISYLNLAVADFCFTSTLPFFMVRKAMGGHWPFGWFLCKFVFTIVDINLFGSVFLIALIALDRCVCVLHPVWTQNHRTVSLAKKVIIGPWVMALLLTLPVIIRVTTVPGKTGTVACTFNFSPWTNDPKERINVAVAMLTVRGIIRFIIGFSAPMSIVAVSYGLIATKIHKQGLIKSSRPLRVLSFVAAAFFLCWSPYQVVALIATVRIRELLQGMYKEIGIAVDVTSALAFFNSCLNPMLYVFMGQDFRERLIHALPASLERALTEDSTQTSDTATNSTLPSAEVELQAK

Row | SMILES | inhibition
1 | Cc1ccc(-c2cc(C(F)F)nc(N3CCN(c4cccc(Cl)c4)CC3)n2)cc1 | 2.7% (inactive)
2 | COc1ccc(-c2cn3cccnc3n2)cc1NC(=O)c1ccc(C(F)(F)F)cc1 | 3.7% (inactive)
3 | COc1cccc(-c2cc(C(F)(F)F)nc(N3CCN(C)CC3)n2)c1 | 1.9% [at 6.3 µM] (inactive)
4 | Cc1ccc(-c2cc(C(F)F)nc(N3CCN(Cc4ccccc4)CC3)n2)cc1 | -7.2% [at 5.6 µM] (inactive)
5 | Clc1ccc2nc(N3CCN(c4ccccc4)CC3)nc(-c3ccccc3)c2c1 | 1.7% [at 5.5 µM] (inactive)
6 | COc1ccc(-c2cn3cccnc3n2)cc1NC(=O)c1cccc(Br)c1 | 0.1% [at 5.3 µM] (inactive)
7 | CCC(=O)Nc1cc(-c2cn3cccnc3n2)ccc1OC | 5% [at 7.5 µM] (inactive)
8 | COc1ccc(-c2cn3cccnc3n2)cc1NC(=O)c1ccc(F)c(F)c1 | -1.7% [at 5.8 µM] (inactive)
9 | COc1ccc(-c2cc(C(F)(F)F)nc(N3CCN(Cc4ccccc4)CC3)n2)cc1OC | 4.7% [at 4.9 µM] (inactive)
10 | CC(=O)N1CCN(c2nc(-c3ccccc3)c3ccccc3n2)CC1 | 2.3% [at 6.7 µM] (inactive)
11 | Clc1ccccc1N1CCN(c2nc(-c3ccccc3)c3cc(Br)ccc3n2)CC1 | 2.1% [at 4.6 µM] (inactive)
12 | COc1ccc(-c2cc(C(F)(F)F)nc(N3CCN(c4ccccc4)CC3)n2)cc1OC | 54.8% [at 5 µM] (active)
13 | COc1ccccc1-c1cc(C(F)(F)F)nc(N2CCN(c3ccc(F)cc3)CC2)n1 | -2.5% [at 5.1 µM] (inactive)
14 | Cc1nc2c3c(-c4ccccc4)nc(N4CCN(C)CC4)nc3nn2c(C)c1CCC(=O)O | 0% [at 5 µM] (inactive)
15 | Cc1ccc2nc(N3CCN(C(=O)CCCC(=O)O)CC3)nc(-c3ccccc3)c2c1 | -4.8% [at 5.3 µM] (inactive)
16 | COc1cccc(-c2cc(C(F)(F)F)nc(N3CCN(c4ccccc4OC)CC3)n2)c1 | -2.3% [at 5 µM] (inactive)
17 | Cc1ccc2nc(N3CCN(c4ccccc4)CC3)nc(-c3ccccc3)c2c1 | 0.6% [at 5.8 µM] (inactive)

Row | SMILES | inhibition
18 | COc1ccc(-c2cn3cccnc3n2)cc1NC(=O)c1cccc(C(F)(F)F)c1 | -2% (inactive)
19 | O=C(c1cccc(F)c1)N1CCN(c2nc(-c3cccs3)cc(C(F)(F)F)n2)CC1 | 1.1% [at 5.1 µM] (inactive)
20 | CC(N)C(=O)N1CCN(c2nc(-c3ccccc3)c3cc([N+](=O)[O-])ccc3n2)CC1 (stereo not drawn) | -1.4% [at 5.5 µM] (inactive)
21 | COc1ccccc1-c1cc(C(F)(F)F)nc(N2CCN(c3ccccc3)CC2)n1 | -10.8% (inactive)
22 | CCOC(=O)N1CCN(c2nc(-c3ccccc3)c3ccccc3n2)CC1 | 3.6% [at 6.1 µM] (inactive)
23 | COc1ccc(-c2cn3cccnc3n2)cc1NC(=O)C1CC1 | -2.9% [at 7.2 µM] (inactive)
24 | CCN1CCN(c2nc(-c3ccc(Cl)cc3)cc(C(F)(F)F)n2)CC1 | -3.5% [at 6 µM] (inactive)
25 | Fc1ccc(-c2cc(C(F)(F)F)nc(N3CCN(c4cccc(Cl)c4)CC3)n2)cc1 | 5.6% [at 5.1 µM] (inactive)
26 | FC(F)(F)c1cc(-c2ccccc2)nc(N2CCN(Cc3ccccc3)CC2)n1 | -9.1% [at 5.6 µM] (inactive)
27 | CC1CCc2nc(N3CCN(Cc4ccccc4)CC3)nc(C(F)(F)F)c2C1 (stereo not drawn) | 4.7% [at 5.7 µM] (inactive)
28 | FC(F)(F)c1cc(-c2cccs2)nc(N2CCN(C(c3ccccc3)c3ccccc3)CC2)n1 | -2.4% [at 4.6 µM] (inactive)
29 | Cc1ccc2nc(N3CCN(c4ccccc4Cl)CC3)nc(-c3ccccc3)c2c1 | -6% (inactive)
30 | Clc1cccc(-c2nc(N3CCN(C4CCCCC4)CC3)nc3c2COc2ccccc2-3)c1 | -4.5% [at 4.8 µM] (inactive)
31 | Cc1c(-c2cccc(NC(=O)C(C)(C)C)c2)nc2ncccn12 | 4.9% [at 7.2 µM] (inactive)
32 | COc1ccc(-c2cn3cccnc3n2)cc1NC(=O)c1cccc(F)c1 | -0.9% [at 6.1 µM] (inactive)
33 | CCOC(=O)N1CCN(c2nc(-c3ccc(OC)c(OC)c3)cc(C(F)(F)F)n2)CC1 | 4.1% [at 5.1 µM] (inactive)
